Compounds with a hit are over-represented: about 3.1% of the library has one in this group of screens.
SSB-PriA inh = blocks PriA binding to SSB C-terminal tail; AlphaScreen SSBct-PriA binding, biotinylated peptide; inhibition, % at 33 µM; actives 0.6% (n = 430,000); AID 1272365; in the data active = inhibition mostly above about 37%, no sharp cut-off; inactive = mostly below about 20%
BoNT F protease = BoNT F light chain protease inhibition; actives 0.22% (n = 360,000); inhibition, % at 10 µM; Multiplex microsphere protease cleavage assay, flow cytometry; in the data active = inhibition above about 35%, passing the limit was not always enough; inconclusive = no clear call, values can overlap the other calls
Anthrax LF prot = inhibitors of Bacillus anthracis lethal factor protease. P15917. multiplex microsphere protease cleavage assay, LF. inhibition, % at 10 µM. actives 0.12% (n = 360,000)
Autofluor counter = flagged as autofluorescent in microsphere protease counterscreen; compound autofluorescence counterscreen, microsphere flow cytometry; stronger effect = higher value; fluorescence intensity (test concentration not listed); actives 3.1% (n = 360,000); AID 624483; in the data active = fluorescence intensity above about 16000; inconclusive = no clear call, values can overlap the other calls
BoNT-A LC inh2 = inhibitors of Botulinum neurotoxin A light chain protease; multiplex microsphere protease substrate cleavage, flow cytometry; inhibition, % at 10 µM; actives 0.17% (n = 360,000); AID 588499
Large screens that a line does not name were inactive; ! = not active in a repeat. Cut-off read from the data, not from the text of the source, unless noted: active = inhibition above about 30%; inconclusive = no clear call, values can overlap the other calls; inactive = below that.

Nc1nnc(C(F)(F)F)o1	none (no result: BoNT F protease, Anthrax LF prot, Autofluor counter, BoNT-A LC inh2)
CCOC(=O)c1ccc(NC(=O)C(CC)(CC)C(=O)OCC)cc1	Autofluor counter 18219
N#C/C(=C/c1ccc(N2CCCCC2)o1)c1cccc(F)c1	none
Cc1cc(S(=O)(=O)Nc2cccnc2)c(C)s1	none
CNC(=O)CSc1nnc(-c2ccncc2)n1Cc1ccccc1	Autofluor counter 16183
O=C1Nc2ccccc2CCC1Sc1nnc(-c2ccc(Cl)cc2)s1 (configuration not stated)	Autofluor counter 24726
COCCn1c(COc2ccc(Cl)cc2)nnc1SCC(N)=O	Autofluor counter 22516
O=c1c2cnn(-c3ccccc3)c2nc(-c2ccco2)n1-c1ccccc1	Autofluor counter 22323
O=C(CSc1ccc2nnc(-c3cccc(F)c3)n2n1)NCC1CCCO1 (configuration not stated)	Autofluor counter 22186
Cc1ccc(-c2ccc(=O)n(CCCNC(=O)c3ccc(Br)o3)n2)cc1	none (no result: BoNT F protease, Anthrax LF prot, Autofluor counter, BoNT-A LC inh2)
CCn1c(SCC(=O)NNC(=O)Cc2ccccc2)nnc1-c1ccncc1	none
CC[C@@](CNS(C)(=O)=O)(OC)c1ccccc1	none (no result: BoNT F protease, Anthrax LF prot, Autofluor counter, BoNT-A LC inh2)
Cc1ccc(CNC(=O)c2cn[nH]n2)o1	none (no result: BoNT F protease, Anthrax LF prot, Autofluor counter, BoNT-A LC inh2)
CCCCCc1ccc(CC(=O)O)cc1	Autofluor counter 25330, BoNT-A LC inh2 inconclusive
O=C(COc1ccccc1F)NCCn1ccn2nc(-c3ccco3)cc12	none (no result: BoNT F protease, Anthrax LF prot, Autofluor counter, BoNT-A LC inh2)
CN(CC#CCNC(=O)Nc1cccs1)Cc1ccccc1	none (no result: BoNT F protease, Anthrax LF prot, Autofluor counter, BoNT-A LC inh2)
O=C(Nc1ccc(OC(F)F)c(Cl)c1)c1cccc(OC(F)F)c1	none
C=CCSC1=C(C#N)C2(CCCCC2)C(C#N)C(=O)N1 (configuration not stated)	Autofluor counter 19902, BoNT-A LC inh2 inconclusive
CC1=CCC(C(=O)O)C(C(=O)O)C1 (configuration not stated)	Autofluor counter 22181
N#CC1=C(N)Oc2cc3ccccc3cc2C1c1cccnc1 (configuration not stated)	none
CCOc1ccccc1N1CCN(Cc2cccc(OC)c2OC)CC1	Autofluor counter 16205
O=C(N/N=C/c1cccs1)C1CC(=O)N(c2ccccc2)C1 (configuration not stated)	Autofluor counter 20162 (no result: SSB-PriA inh)
O=C(Nc1cccc(-c2nc3ccccc3[nH]2)c1)c1ccco1	Autofluor counter 25261
COc1ccc(C(=O)NCc2ccccc2OC)c(OC)c1	Autofluor counter 20943, BoNT-A LC inh2 inconclusive
CCCCC(=O)Nc1ncc([N+](=O)[O-])s1	none
COc1ccc(C)cc1NC1=C(Cl)C(=O)N(C2CCCCC2)C1=O	Autofluor counter 22693
C=CCn1c(C)cc(C)c(C#N)c1=O	Autofluor counter 22789
COc1cnc(-c2ccccn2)nc1Oc1ccc(F)cc1F	SSB-PriA inh 53.5
COC(=O)[C@H](Cc1ccccc1)NC(=O)N1CCCCC1C (some centres not stated)	none
CCc1c(C)nc(N)nc1N1N=C1SC	none
CCOC(=O)c1cccc(NC(=O)/C=C/c2cccc([N+](=O)[O-])c2)c1	Autofluor counter 19203
Cc1cc(C)cc(OCC(=O)N2N=C(C(F)(F)F)CC2(O)C(C)(C)C)c1 (configuration not stated)	SSB-PriA inh 49
c1ccc2c(N3CCNCC3)cccc2c1	none
COc1cc(/C=C/C(=O)Nc2ccc(-c3nc4ccccc4[nH]3)cc2)cc(OC)c1OC	none (no result: BoNT F protease, Anthrax LF prot, Autofluor counter, BoNT-A LC inh2)
CC(C)CS(=O)(=O)C1CCN(C(=O)c2cncc(Br)c2)CC1	none (no result: BoNT F protease, Anthrax LF prot, Autofluor counter, BoNT-A LC inh2)
COc1ccc(C(=O)Cn2c3ccccc3n3nc(CCC(=O)O)c(=O)nc23)cc1OC	Autofluor counter 20229
CCCOc1ccc(C2C(=O)N(C3CCCCC3)CC(=O)N2C2CC2)cc1OC (configuration not stated)	Autofluor counter 20615
CCn1c(SCC(=O)NN=Cc2cc(OC)c(O)c(OC)c2)nc2ccccc21	none (no result: BoNT F protease, Anthrax LF prot, Autofluor counter, BoNT-A LC inh2)
CC(C)CCN1C(=O)C(C)(C)COc2ccc(NC(=O)C3CCCCC3)cc21	none (no result: BoNT F protease, Anthrax LF prot, Autofluor counter, BoNT-A LC inh2)
Cc1noc(-c2cccnc2N2CC[C@H](NC(=O)Cc3ccsc3)C2)n1	none (no result: BoNT F protease, Anthrax LF prot, Autofluor counter, BoNT-A LC inh2)
O=S(=O)(/C=C/c1ccccc1)N1CCN(CCn2cccn2)CC1	none (no result: BoNT F protease, Anthrax LF prot, Autofluor counter, BoNT-A LC inh2)
O=C(Nc1ccc2c(c1)OCCO2)c1c(F)cccc1F	Autofluor counter 20165, BoNT-A LC inh2 inconclusive
CC(=O)c1cccc(NC(=O)Cn2cccc2-c2nc(-c3ccc(Cl)cc3)no2)c1	none (no result: BoNT F protease, Anthrax LF prot, Autofluor counter, BoNT-A LC inh2)
CNC(=O)c1c(NC(=O)c2ccc([N+](=O)[O-])s2)sc2c1CCCCC2	none (no result: BoNT F protease, Anthrax LF prot, Autofluor counter, BoNT-A LC inh2)
CN(C)C(=O)COc1ncccn1	none (no result: BoNT F protease, Anthrax LF prot, Autofluor counter, BoNT-A LC inh2)
COc1ccc(Cn2c(SCc3cc(C)ccc3C)nc3cc(OC)c(OC)cc3c2=N)cc1	none
Cc1nnsc1C(=O)Nc1ccc(Cl)cc1	Autofluor counter 21839
Oc1ccc(N=Nc2c(O)ccc3ccccc23)cc1	none
Cc1ccccc1Cn1cnc2ccccc21	none
Cc1ccccc1N1CCN(Cc2c[nH]c3ccccc23)CC1	none
CN1C(=O)CC(c2ccco2)Sc2ccccc21 (configuration not stated)	Autofluor counter 21771
CC(=O)c1sc(NC(=O)c2cccc(C(F)(F)F)c2)nc1C	none (no result: BoNT F protease, Anthrax LF prot, Autofluor counter, BoNT-A LC inh2)
Clc1ccc(-n2nnnc2-c2ccccc2)cc1	Autofluor counter 17854, BoNT-A LC inh2 inconclusive
N#Cc1ccc(CSc2nnc(COc3ccccc3)n2-c2ccccc2)cc1	Autofluor counter 24330
O=C(NNS(=O)(=O)c1ccc(Br)cc1)c1ccncc1	Autofluor counter 20766
CCCc1[nH]nc2c1[C@@H](c1ccc(OCc3ccc(Cl)cc3)c(OC)c1)C(C#N)C(=N)O2 (some centres not stated)	none (no result: BoNT F protease, Anthrax LF prot, Autofluor counter, BoNT-A LC inh2)
Cc1cc(C)nc(NC(=O)CSc2nc3ccccc3s2)n1	BoNT-A LC inh2 inconclusive
O=C(Nc1ccc2c(c1)OCO2)c1c(F)c(F)c(F)c(F)c1F	Autofluor counter 18127
CC(C)C(CNC(=O)Nc1cccc(F)c1)N1CCOCC1 (configuration not stated)	none (no result: BoNT F protease, Anthrax LF prot, Autofluor counter, BoNT-A LC inh2)
C[C@H](N)c1nnc(SCC(=O)N(C)C)o1	Autofluor counter 20911
Cc1cc(C)nc(N2CCC(C(=O)NCc3cccc(C(F)(F)F)c3)CC2)n1	none
COc1ccc(C2C(=O)N(C3CCCCCC3)CC(=O)N2Cc2ccccc2)cc1OC (configuration not stated)	Autofluor counter 19721
Cc1noc(C)c1C(=O)OCC(=O)Nc1ncc(C(F)(F)F)cc1Cl	none
CCCOc1ccc2c(=O)c(N3C(=O)c4ccccc4C3=O)c(C)oc2c1	Autofluor counter 20166
Cc1cc(C(=O)NCCC2=CCCCC2)no1	Autofluor counter 25954
Cc1ncoc1C(=O)Nc1ccccc1C(N)=O	Autofluor counter 23428
Cc1nc(NCCN2CCOCC2)c2nnn(Cc3ccccc3Cl)c2n1	none
